Test results: the supplement of paper PMC7411054
Where a name gives a salt, the structure may show the parent alone.

Assays:
Experiment in all cases: lowest phenotypically active concentration; higher = less potent
Details in all cases: treatment time: 24 h
HepG2-CANX-COX4 = system: HepG2-CANX-COX4
Outline: (§1)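 Fifteen reporter lines derived from A549, HepG2 and WPMY1 cells by gene editing, carrying BFP for segmentation plus GFP and RFP/FusionRed markers, were exposed to 0.3, 1, 3 or 9 µM for 24 h in four wells each and imaged live. Live-cell features from each well were normalised to solvent control wells. A well set counted as deviating when ≥3 of 4 wells lay beyond the 95th percentile of control Euclidean distances, and as reproducible when the median replicate Pearson correlation exceeded the 95th percentile of non-replicates. Phenotypic activity was assigned only when both criteria were met.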

WPMY1-ACTB-RAB5A = system: WPMY1-ACTB-RAB5A
Outline: as §1

HepG2-TP53BP1-CLTA = system: HepG2-TP53BP1-CLTA
Outline: as §1

WPMY1-TP53BP1-CLTA = system: WPMY1-TP53BP1-CLTA
Outline: as §1

WPMY1-TUBA1B-RELA = system: WPMY1-TUBA1B-RELA
Outline: as §1

HepG2-TUBA1B-RELA = system: HepG2-TUBA1B-RELA
Outline: as §1

A549-TUBA1B-RELA = system: A549-TUBA1B-RELA
Outline: as §1

A549-CANX-COX4 = system: A549-CANX-COX4
Outline: as §1

A549-TP53BP1-CLTA = system: A549-TP53BP1-CLTA
Outline: as §1

HepG2-GM130-SQSTM1 = system: HepG2-GM130-SQSTM1
Outline: as §1

CCOC(=O)N1CCC(=C2c3ccc(Cl)cc3CCc3cccnc32)CC1 [loratadine]
lowest phenotypically active concentration (HepG2-CANX-COX4): 3 µM

N=C1NC(=O)/C(=C\c2ccc(O)cc2)S1 [Mirin]
lowest phenotypically active concentration (WPMY1-ACTB-RAB5A): 9 µM

Cc1cccc(-c2n[nH]cc2-c2ccc(F)c(-c3cnn(CCO)c3)c2)n1
lowest phenotypically active concentration (HepG2-CANX-COX4): 9 µM | lowest phenotypically active concentration (HepG2-TP53BP1-CLTA): 9 µM | lowest phenotypically active concentration (WPMY1-ACTB-RAB5A): 9 µM | lowest phenotypically active concentration (WPMY1-TP53BP1-CLTA): 9 µM | lowest phenotypically active concentration (WPMY1-TUBA1B-RELA): 9 µM

O=C1NCCCc2c1oc1ccc(O)cc21
lowest phenotypically active concentration (HepG2-CANX-COX4): 9 µM | lowest phenotypically active concentration (HepG2-TUBA1B-RELA): 9 µM | lowest phenotypically active concentration (WPMY1-ACTB-RAB5A): 9 µM | lowest phenotypically active concentration (WPMY1-TUBA1B-RELA): 9 µM

CC[C@H](Nc1ncnc2[nH]cnc12)c1nc2cccc(F)c2c(=O)n1-c1ccccc1 [idelalisib]
lowest phenotypically active concentration (WPMY1-ACTB-RAB5A): 9 µM

O=C(O/N=C1\c2ccccc2-c2nc3ccccc3nc21)c1ccco1
lowest phenotypically active concentration (WPMY1-ACTB-RAB5A): 9 µM | lowest phenotypically active concentration (WPMY1-TP53BP1-CLTA): 9 µM | lowest phenotypically active concentration (WPMY1-TUBA1B-RELA): 3 µM

Cc1cc2sc(NC(=O)Cc3ccccc3)nc2cc1Cl
lowest phenotypically active concentration (A549-TUBA1B-RELA): 9 µM

COc1ccc(-n2c(SCCCN3C(=O)c4cccc5cccc(c45)C3=O)nnc2-c2ccncc2)cc1
lowest phenotypically active concentration (A549-TUBA1B-RELA): 3 µM

Cn1cc(-c2ccc3nnc(Sc4ccc5ncccc5c4)n3n2)cn1
lowest phenotypically active concentration (A549-CANX-COX4): 1 µM | lowest phenotypically active concentration (A549-TP53BP1-CLTA): 1 µM

Cc1nc2sccn2c(=O)c1CCN1CCC(=C(c2ccc(F)cc2)c2ccc(F)cc2)CC1 [Ritanserin]
lowest phenotypically active concentration (HepG2-GM130-SQSTM1): 9 µM | lowest phenotypically active concentration (HepG2-TUBA1B-RELA): 9 µM

Cc1c[nH]c2ncnc(-c3ccc(NC(=O)N(CCO)c4ccccc4)cc3)c12
lowest phenotypically active concentration (WPMY1-TUBA1B-RELA): 9 µM

C[C@@H]1CCN(C(=O)CC#N)C[C@@H]1N(C)c1ncnc2[nH]ccc12
lowest phenotypically active concentration (HepG2-CANX-COX4): 9 µM | lowest phenotypically active concentration (HepG2-GM130-SQSTM1): 9 µM | lowest phenotypically active concentration (HepG2-TP53BP1-CLTA): 9 µM

COC(=O)C1=CO[C@@H](C)[C@H]2CN3CCc4c([nH]c5ccccc45)[C@@H]3C[C@H]12 [Ajmalicine hydrochloride]
lowest phenotypically active concentration (A549-CANX-COX4): 9 µM | lowest phenotypically active concentration (HepG2-CANX-COX4): 9 µM | lowest phenotypically active concentration (HepG2-TP53BP1-CLTA): 9 µM

O=c1cc(N2CCOCC2)oc2c(-c3ccccc3)cccc12
lowest phenotypically active concentration (A549-TP53BP1-CLTA): 9 µM | lowest phenotypically active concentration (A549-TUBA1B-RELA): 9 µM | lowest phenotypically active concentration (HepG2-GM130-SQSTM1): 9 µM | lowest phenotypically active concentration (HepG2-TP53BP1-CLTA): 9 µM | lowest phenotypically active concentration (HepG2-TUBA1B-RELA): 9 µM | lowest phenotypically active concentration (WPMY1-ACTB-RAB5A): 9 µM | lowest phenotypically active concentration (WPMY1-TP53BP1-CLTA): 9 µM

N=C(N)NC(=N)NCCc1ccccc1 [phenformin]
lowest phenotypically active concentration (A549-CANX-COX4): 9 µM

Cc1cccc(C)c1OCC(C)N (stereo unspecified) [mexiletine]
lowest phenotypically active concentration (A549-CANX-COX4): ≤ 0.3 µM | lowest phenotypically active concentration (A549-TP53BP1-CLTA): ≤ 0.3 µM

CC(C)(C)c1ccc(S(=O)(=O)/C=C/C#N)cc1
lowest phenotypically active concentration (HepG2-GM130-SQSTM1): 9 µM | lowest phenotypically active concentration (HepG2-TUBA1B-RELA): 9 µM | lowest phenotypically active concentration (WPMY1-TP53BP1-CLTA): 9 µM

O=c1c(-c2ccc(O)cc2)coc2cc(O)cc(O)c12 [Genistein]
lowest phenotypically active concentration (A549-TP53BP1-CLTA): 9 µM | lowest phenotypically active concentration (A549-TUBA1B-RELA): 9 µM | lowest phenotypically active concentration (WPMY1-ACTB-RAB5A): 9 µM | lowest phenotypically active concentration (WPMY1-TP53BP1-CLTA): 9 µM | lowest phenotypically active concentration (WPMY1-TUBA1B-RELA): 9 µM

CC(C)(C)c1cc(/C=C(\C#N)C(N)=S)cc(C(C)(C)C)c1O
lowest phenotypically active concentration (A549-CANX-COX4): 9 µM | lowest phenotypically active concentration (A549-TP53BP1-CLTA): 9 µM | lowest phenotypically active concentration (HepG2-CANX-COX4): 9 µM | lowest phenotypically active concentration (HepG2-GM130-SQSTM1): 9 µM | lowest phenotypically active concentration (HepG2-TP53BP1-CLTA): 9 µM | lowest phenotypically active concentration (HepG2-TUBA1B-RELA): 9 µM | lowest phenotypically active concentration (WPMY1-TP53BP1-CLTA): 9 µM

C[C@H](NC(=O)[C@@H](O)c1cc(F)cc(F)c1)C(=O)N[C@@H]1C(=O)N(C)c2ccccc2-c2ccccc21
lowest phenotypically active concentration (HepG2-CANX-COX4): 1 µM | lowest phenotypically active concentration (WPMY1-ACTB-RAB5A): ≤ 0.3 µM

C[C@@H]1CN(Cc2ccc(F)cc2)[C@@H](C)CN1C(=O)c1cc2c(C(=O)C(=O)N(C)C)cn(C)c2cc1Cl [SCIO 469 hydrochloride]
lowest phenotypically active concentration (HepG2-CANX-COX4): 1 µM | lowest phenotypically active concentration (HepG2-TP53BP1-CLTA): 9 µM | lowest phenotypically active concentration (HepG2-TUBA1B-RELA): 9 µM | lowest phenotypically active concentration (WPMY1-ACTB-RAB5A): 1 µM

O=c1cc(N2CCOCC2)oc2c1ccc1ccccc12
lowest phenotypically active concentration (WPMY1-TUBA1B-RELA): 9 µM

CCc1ccc(/C=C/C(=O)Nc2ccc(C(C)=O)cc2)o1 [Heclin]
lowest phenotypically active concentration (A549-TUBA1B-RELA): 9 µM

CC(C)NCC(O)COc1ccc(CC(N)=O)cc1 (stereo unspecified) [atenolol-()]
lowest phenotypically active concentration (WPMY1-TP53BP1-CLTA): 9 µM

CO[C@H]1C=CO[C@@]2(C)Oc3c(C)c(O)c4c(O)c(c(/C=N/N5CCN(C)CC5)c(O)c4c3C2=O)NC(=O)C(C)=CC=C[C@H](C)[C@H](O)[C@@H](C)[C@@H](O)[C@@H](C)[C@H](OC(C)=O)[C@@H]1C [Rifampicin]
lowest phenotypically active concentration (HepG2-CANX-COX4): 3 µM

CCOc1nc(NC(=O)Cc2cc(OC)ccc2OC)cc(N)c1C#N
lowest phenotypically active concentration (A549-TUBA1B-RELA): 9 µM

Cc1cc(C(=O)Nc2cccc(C(=O)Nc3cccc(C(F)(F)F)c3)c2)on1
lowest phenotypically active concentration (HepG2-CANX-COX4): 1 µM

CC(C)N(CCCNC(=O)Nc1ccc(C(C)(C)C)cc1)C[C@H]1O[C@@H](n2cc(Br)c3c(N)ncnc32)[C@H](O)[C@@H]1O
lowest phenotypically active concentration (A549-TP53BP1-CLTA): 3 µM | lowest phenotypically active concentration (HepG2-CANX-COX4): 9 µM | lowest phenotypically active concentration (HepG2-GM130-SQSTM1): 3 µM | lowest phenotypically active concentration (HepG2-TP53BP1-CLTA): 1 µM | lowest phenotypically active concentration (HepG2-TUBA1B-RELA): 9 µM | lowest phenotypically active concentration (WPMY1-ACTB-RAB5A): 3 µM | lowest phenotypically active concentration (WPMY1-TP53BP1-CLTA): 9 µM | lowest phenotypically active concentration (WPMY1-TUBA1B-RELA): 9 µM

O=C(O)[C@H]1CCCC[C@H]1C(=O)N1CCc2ccccc2[C@H]1CN1C(=O)c2ccccc2C1=O
lowest phenotypically active concentration (HepG2-GM130-SQSTM1): 9 µM | lowest phenotypically active concentration (HepG2-TUBA1B-RELA): 9 µM

Cc1c(C)c2c(c(C)c1O)CC[C@@](C)(CCC[C@H](C)CCC[C@H](C)CCCC(C)C)O2 [Tocopherol (R,S)]
lowest phenotypically active concentration (HepG2-CANX-COX4): 3 µM

S=c1[nH]cnc2nc[nH]c12 [mercaptopurine]
lowest phenotypically active concentration (HepG2-CANX-COX4): 9 µM | lowest phenotypically active concentration (HepG2-TUBA1B-RELA): 9 µM | lowest phenotypically active concentration (WPMY1-TUBA1B-RELA): 9 µM

Clc1ccc(C(c2ccc(Cl)cc2)[n+]2ccn(CC(OCc3ccc(Cl)cc3Cl)c3ccc(Cl)cc3Cl)c2)cc1 (stereo unspecified) [Calmidazolium chloride]
lowest phenotypically active concentration (HepG2-TUBA1B-RELA): 3 µM | lowest phenotypically active concentration (WPMY1-TUBA1B-RELA): 3 µM

O=c1c(O)c(-c2ccc(O)cc2)oc2cc(O)cc(O)c12 [Kaempferol]
lowest phenotypically active concentration (WPMY1-TP53BP1-CLTA): 9 µM

O=C(/C=C/c1ccc(O)cc1)c1ccc(O)cc1O [Isoliquiritigenin]
lowest phenotypically active concentration (A549-TUBA1B-RELA): 9 µM | lowest phenotypically active concentration (HepG2-GM130-SQSTM1): 9 µM | lowest phenotypically active concentration (WPMY1-TP53BP1-CLTA): 9 µM

Nc1nnc(Sc2ncc([N+](=O)[O-])s2)s1
lowest phenotypically active concentration (A549-TUBA1B-RELA): 9 µM
